The source of these data is PubChem BioAssay (NCATS).

Inconclusive results are not listed. Active and inactive are the calls of the source. Calls follow the shape of the dose curve; as a rule, active = well fitted curve in the direction sought with a large enough effect; inconclusive = small, poorly fitted or top-dose-only effect, or another doubt; inactive = no such curve, though single readings can be large; an effect the other way counts as inactive or inconclusive.

Experiment [1] is described as follows: qHTS of pediatric cancer cell lines to identify multiple opportunities for drug repurposing: Primary screen for TC32 cells (AID 1347089). Also: nearly all actives have a fitted effect of over 60% in size. Particulars: TC32 Ewing sarcoma viability, CellTiter-Glo luminescence, 48 h; series mostly up to 45.8 µM. The method, boiled down: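 TC32 cells, 500-1,000/well in growth medium, compound-treated 48 h at 37 °C; viability from CellTiter-Glo luminescence. Primary screen: MIPE 11-point (0.78 nM–46 µM final), NPC 8-point (0.59 nM–46 µM final); confirmatory at 11-point dilutions.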
(In general: qHTS replaces the single test concentration by a dilution series.)

A short description of experiment [2]: qHTS of pediatric cancer cell lines to identify multiple opportunities for drug repurposing: Primary screen for SJ-GBM2 cells (AID 1347091). Also: potency is read from the fitted curve at half-maximal effect. Particulars: SJ-GBM2 viability, CellTiter-Glo luminescence, 48 h; series mostly up to 46 µM. The method, boiled down:
(§1)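 Eight- or eleven-point concentration series, 48 h treatment at 37 degrees C in growth media; readout CellTiter-Glo luminescence. Potency and efficacy were taken from the concentration-response curves.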

Experiment [3] in a line: qHTS of pediatric cancer cell lines to identify multiple opportunities for drug repurposing: Primary screen for NB-EBc1 cells (AID 1347095). Also: potency is read from the fitted curve at half-maximal effect. Particulars: NB-EBc1 neuroblastoma viability, CellTiter-Glo luminescence, 48 h; series mostly up to 46 µM. The method, boiled down:
(§2)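 Luminescence from CellTiter-Glo served as readout of metabolically active cells after 48 h compound exposure. Titrations: MIPE 11-point, from 0.78 nM; NPC 8-point, from 0.59 nM (final). Concentration-response curves came straight from the primary screen.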

The nature of experiment [4]: qHTS of pediatric cancer cell lines to identify multiple opportunities for drug repurposing: Primary screen for U-2 OS cells (AID 1347096). Also: nearly all actives have a fitted effect of over 50% in size. Particulars: U-2 OS viability, CellTiter-Glo luminescence, 48 h; series mostly up to 46 µM. The method, boiled down: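 Cells (500-1,000/well) in growth media were settled 5 h at 37 degrees C, then given compounds for 48 h. Viability was read as CellTiter-Glo luminescence. Primary runs used MIPE at 11 points (0.78 nM-46 µM) and NPC at 8 points (0.59 nM-46 µM); follow-ups used 11 points.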

Experiment [5] in a line: qHTS of pediatric cancer cell lines to identify multiple opportunities for drug repurposing: Primary screen for Saos-2 cells (AID 1347097). Also: nearly all actives have a fitted effect of over 40% in size. Also: potency is read from the fitted curve at half-maximal effect. Particulars: Saos-2 viability, CellTiter-Glo ATP luminescence, 48 h; series mostly up to 46 µM. The method, boiled down: as §2
The nature of experiment [6]: qHTS of pediatric cancer cell lines to identify multiple opportunities for drug repurposing: Primary screen for A673 cells (AID 1347092). Also: nearly all actives have a fitted effect of over 45% in size. Also: potency is read from the fitted curve at half-maximal effect. Particulars: A673 Ewing sarcoma viability, CellTiter-Glo ATP luminescence, 48 h; series mostly up to 46 µM. An outline of the steps:
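A673 cells (500-1,000 cells/well) were treated 48 hours at 37 degrees C with compounds at 11-point (0.78 nM to 46 µM) or 8-point (0.59 nM to 46 µM) dilutions. Viability read by CellTiter-Glo luminescence; concentration-response curves fitted.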

A short description of experiment [7]: qHTS of pediatric cancer cell lines to identify multiple opportunities for drug repurposing: Primary screen for SK-N-MC cells (AID 1347093). Also: potency is read from the fitted curve at half-maximal effect. Particulars: SK-N-MC viability, CellTiter-Glo luminescence, 48 h; series mostly up to 46 µM. An outline of the steps:
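Metabolically active cells were quantified by ATP-dependent luminescence (CellTiter-Glo, 15 min at room temperature) following 48 h treatment. Cells had been plated at 500-1,000 per well and settled for 5 h beforehand.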

Experiment [8] is described as follows: qHTS of pediatric cancer cell lines to identify multiple opportunities for drug repurposing: Primary screen for BT-37 cells (AID 1347094). Also: potency is read from the fitted curve at half-maximal effect. Particulars: BT-37 viability, CellTiter-Glo luminescence, 48 h; series mostly up to 57.3 µM. An outline of the steps: as §2
Experiment [9] is described as follows: qHTS of pediatric cancer cell lines to identify multiple opportunities for drug repurposing: Primary screen for DAOY cells (AID 1347090). Also: nearly all actives have a fitted effect of over 55% in size. Also: potency is read from the fitted curve at half-maximal effect. Particulars: DAOY medulloblastoma viability, CellTiter-Glo luminescence, 48 h; series mostly up to 46 µM. The method, boiled down:
as §1

Turning to `CC=CC[C@@H](C)C(=O)[C@H]1C(=O)N[C@@H](C(C)C)C(=O)N(C)CC(=O)N(C)[C@@H](CC(C)C)C(=O)N[C@@H](C(C)C)C(=O)N(C)[C@@H](CC(C)C)C(=O)N[C@@H](C)C(=O)N[C@H](C)C(=O)N(C)[C@@H](CC(C)C)C(=O)N(C)[C@@H](CC(C)C)C(=O)N(C)[C@@H](C(C)C)C(=O)N1C`, the Potency entry in experiment [1], in [3] and in experiment [4] was “inactive” throughout. In addition, the Potency in experiment [2] and in experiment [5] was 18.7 µM (active) each time.
As to `CC(C)n1cnc2c(NCCCCCCNC(=O)OC(C)(C)C)nc(NCCO)nc21`, the Potency result in [1], in experiment [3], in experiment [4] and in experiment [5] was “inactive” each time. The Potency in experiment [6] is 18.7 µM (active).
As for `COc1cccc([C@@H](C)NCCCc2ccccc2Cl)c1`, the Potency entry in experiment [1], in experiment [8], in [4] and in experiment [5] was “inactive” in each case. In experiment [7], the Potency was 11.8 µM (active).
With `Cc1c(NC(=O)c2ccc(C(C)(C)C)cc2)cccc1-c1cn(C)c(=O)c(Nc2ccc(C(=O)N3CCOCC3)cc2)n1`, the Potency result in [1] is “inactive”. Besides, the Potency was 9.35 µM (active) in experiment [6], 18.7 µM (active) in [7], 18.7 µM (active) in experiment [3] and 18.7 µM (active) in [5].
For `O=C(Nc1cc(Cl)cc2c1[nH]c1cnccc12)c1cccnc1`, the Potency result in experiment [1], in experiment [4] and in [5] was “inactive” each time. Further, the Potency in experiment [6] is 14.8 µM (active); in experiment [7], 4.18 µM (active).
Turning to `COc1ccc(-c2oc3c(CC=C(C)C)c(OC4O[C@H](CO)[C@@H](O)[C@H](O)[C@@H]4O)cc(O)c3c(=O)c2OC2O[C@@H](C)[C@H](O)[C@@H](O)[C@@H]2O)cc1` (some centres not stated), the Potency entry in experiment [1] was “inactive”. The Potency in [2] is 18.7 µM (active); in experiment [7] it was 10.5 µM (active); in experiment [3] it was 23.5 µM (active); in [5], 26.4 µM (active).
On to `COC(=O)N[C@H](C(=O)N1CCC[C@@H]1c1ncc(-c2ccc(-c3ccc(-c4cnc([C@@H]5CCCN5C(=O)[C@@H](NC(=O)OC)C(C)C)[nH]4)cc3)cc2)[nH]1)C(C)C`, for which the Potency result in experiment [1] is “inactive”. Besides, the Potency is 23.5 µM (active) in [2], 26.4 µM (active) in experiment [3] and 18.7 µM (active) in experiment [5].
In the case of `O=c1cc(-c2cccc3c2Sc2ccccc2S3)oc(N2CCOCC2)c1`, the Potency result in [1], in experiment [8], in experiment [3] and in [4] was “inactive” each time. Further, the Potency in experiment [7] is 18.7 µM (active).
With `CCS(=O)(=O)N1CC(CC#N)(n2cc(-c3ncnc4[nH]ccc34)cn2)C1`, the Potency result in [1], in [4] and in [5] was “inactive” in each case. In addition, the Potency in [6] was 14.8 µM (active).
For the molecule `c1cc(-c2sc(-c3ccncc3)c(-c3ccncc3)c2-c2ccncc2)ccn1`, the Potency result in experiment [1], in [2], in experiment [8], in experiment [3] and in experiment [4] was “inactive” in each case. Further, the Potency in [7] was 20.9 µM (active).
With `C[C@H](NC(=O)C(=O)Nc1ccccc1C(C)(C)C)C(=O)N[C@@H](CC(=O)O)C(=O)COc1c(F)c(F)cc(F)c1F`, the Potency entry in experiment [1], in experiment [8] and in experiment [3] was “inactive” throughout. Also, the Potency was 5.9 µM (active) in [7] and 18.7 µM (active) in experiment [5].
As to `COC[C@@H](c1ccc(C(F)(F)F)cc1)N1CCN(C2(C)CCN(C(=O)c3c(C)ncnc3C)CC2)C[C@H]1C`, the Potency entry in [1], in experiment [8], in [3], in experiment [4] and in experiment [5] was “inactive” in each case. The Potency in experiment [7] is 3.32 µM (active).
For the molecule `O=C(NCc1ccccc1)c1csc(Nc2ccncn2)n1`, the Potency result in [1] is “inactive”. In addition, the Potency in experiment [7] is 20.9 µM (active); in [8] it was 17.2 µM (active); in experiment [3], 14.8 µM (active); in experiment [5] it was 11.8 µM (active).
As for `CC1CCC(C(=O)N(c2cc(C#CC(C)(C)C)sc2C(=O)O)C2CCC(O)CC2)CC1` (configuration not stated), the Potency result in [1], in [6] and in experiment [4] was “inactive” each time.
As to `O=C1NC(=O)C(=Cc2cccc(C(F)(F)F)c2)S1`, the Potency entry in experiment [1], in [8], in experiment [4] and in [5] was “inactive” throughout.
With `CS(=O)(=O)N(Cc1ccco1)CC(O)Cn1c2ccccc2c2ccccc21` (configuration not stated), the Potency entry in experiment [9], in [8], in experiment [3] and in experiment [4] was “inactive” in each case.
`COCCOC(=O)C1=C(C)NC2=C(C(=O)CC(c3ccccc3OC)C2)C1c1cccc(O)c1` (configuration not stated): the Potency in experiment [6] is 23.5 µM (active); in experiment [7], 18.7 µM (active); in experiment [3] it was 18.7 µM (active). The Potency entry in [4] is “inactive”.
For `O=C(Nc1cccc(Br)c1)c1cccc(S(=O)(=O)N2CCCCCC2)c1`, the Potency entry in experiment [1] and in experiment [4] was “inactive” each time. In experiment [5], the Potency was 16.6 µM (active).
As to `C=C1C(=O)OC2C=C(C)CCC=C(C)CCC12` (configuration not stated), the Potency result in [1], in experiment [8] and in experiment [4] was “inactive” each time. In addition, the Potency in experiment [5] was 33.2 µM (active).
Take `CO[C@H]1C[C@@H]2CC[C@@H](C)[C@@](O)(O2)C(=O)C(=O)N2CCCC[C@@H]2C(=O)O[C@H]([C@H](C)C[C@@H]2CC[C@H](OP(C)(C)=O)[C@H](OC)C2)CC(=O)[C@H](C)C=C(C)[C@@H](O)[C@@H](OC)C(=O)[C@H](C)C[C@H](C)C=CC=CC=C1C`: the Potency entry in [9] and in [4] was “inactive” throughout.
With `CNC(=O)c1ccccc1Sc1ccc2c(C=Cc3ccccn3)n[nH]c2c1`, the Potency in [2] was 2.96 µM (active); in experiment [7] it was 3.32 µM (active); in experiment [5] it was 14.8 µM (active). Also, in [4], the Potency result was “inactive”.
Take `CC(C)C(=O)Nc1ncc(-c2cc(C(F)F)nn2-c2c(Cl)cccc2Cl)s1`: the Potency entry in experiment [1] is “inactive”. In addition, the Potency in [3] is 16.6 µM (active); in experiment [5], 18.7 µM (active).
Regarding `O=C1NC(=O)C(=Cc2ccc3nccnc3c2)S1`, the Potency entry in experiment [1] and in experiment [4] was “inactive” throughout. In addition, the Potency in experiment [7] is 2.29 µM (active); in [3] it was 4.57 µM (active); in [5] it was 8.12 µM (active).
`Cc1ccc(F)c(NC(=O)Nc2ccc(-c3cccc4[nH]nc(N)c34)cc2)c1`: the Potency in experiment [9] was 23.5 µM (active); in [2], 23.5 µM (active); in experiment [6] it was 14.8 µM (active); in experiment [7] it was 20.9 µM (active); in experiment [5], 18.7 µM (active).
Turning to `COc1ccc(-c2cc(=O)c3c(O)cc(O)cc3o2)cc1O`, the Potency in [7] is 2.64 µM (active); in experiment [8], 21.7 µM (active); in experiment [3], 11.8 µM (active); in [5], 18.7 µM (active). Moreover, the Potency result in [4] was “inactive”.
As to `Nc1nc(F)nc2c1ncn2[C@@H]1O[C@H](COP(=O)(O)O)[C@@H](O)[C@H]1O`, the Potency in experiment [9] was 4.69 µM (active); in [2], 0.662 µM (active); in [6], 14.8 µM (active); in [7], 0.264 µM (active); in experiment [8], 15.3 µM (active); in [3], 0.935 µM (active). In addition, the Potency in [5] was 0.743 µM (active). The Potency entry in [4] is “inactive”.
`Oc1ccc(C2CCN(c3ccnc4ccccc34)CC2)cc1O`: the Potency result in experiment [1] and in experiment [5] was “inactive” in each case. Further, the Potency in experiment [3] was 23.5 µM (active).
Take `NC(CO)(CO)CCc1ccc(Sc2cccc(OCc3ccccc3)c2)cc1Cl`: the Potency was 23.5 µM (active) in [9]; 18.7 µM (active) in experiment [2]; 14.8 µM (active) in experiment [6]; 2.64 µM (active) in [7]; 19.3 µM (active) in experiment [8]; 1.87 µM (active) in experiment [3]. Also, the Potency in [5] was 29.6 µM (active).
For the molecule `COc1ccc2c3c1OC1C[C@@H](O)C=C[C@@]31CCN(C)C2` (some centres not stated), the Potency entry in experiment [1], in [8], in experiment [4] and in [5] was “inactive” throughout.
For `CCOC(=O)C1=C(N)Oc2ccc(Br)cc2C1C(C#N)C(=O)OCC` (configuration not stated), the Potency result in experiment [1], in [8] and in [4] was “inactive” in each case. Further, the Potency in experiment [3] was 6.62 µM (active).
Regarding `CCn1c(C(=O)N(C2CC2)C2CC2)cc2c3c(ncn3C)c(Nc3cc(C)n(C)n3)nc21`, the Potency result in [1], in [8], in experiment [3] and in [4] was “inactive” throughout.
Regarding `NC(=O)c1cccc2[nH]c(-c3ccc([C@H]4CCCN4)cc3F)nc12`, the Potency result in [9], in experiment [2], in experiment [4] and in experiment [5] was “inactive” each time. In addition, the figures for the Potency in experiment [6] and in experiment [3] were 11.8 µM (active) and 18.7 µM (active), respectively.
